This passage reports composite z-score and z-score results from PubChem BioAssay.

Molecules are shown by their SMILES. The source made the active and inactive calls.

Assay [1] relates to PRMT1 (protein arginine N-methyltransferase 1). Briefly: PRMT1 binders on small-molecule microarrays, primary screen, biochemical, small-molecule microarray, 635 nm fluorescence (AID 1088).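 Also: binding of Prmt1 protein to compounds spotted on small-molecule microarray slides.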 The following applies: small-molecule microarray binding, higher = more signal.
A short description of assay [2]: yeast growth modulation, basal conditions, primary screen, YJM789 clinical isolate, OD600, 24 h (AID 1089).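 Also: growth of clinical yeast isolate S. cerevisiae YJM 789 seeded 1000 cells per well; test concentration not given here.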 The following applies: S. cerevisiae YJM789 growth, higher = more signal, called active from +8 up or from −8 down.
Assay [3] can be described thus: fission yeast growth modulation, primary screen, strain 972, OD600, 24 h, no modulator (AID 1090).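 Also: basal condition with compound alone and no growth modifier present; test concentration not given here.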 The following applies: S. pombe 972 growth, higher = more signal, called active from +8 up or from −8 down.
Assay [4] can be described thus: S. cerevisiae growth modulation with rapamycin, primary screen, strain BY4716, OD600, 96 h (AID 1091). Also: test concentration not given here. The following applies: higher = more signal, called active from +8 up or from −8 down.
The target of assay [5] is Torsin-1A-interacting protein 2 (Homo sapiens) (UniProt Q8NFQ8). Briefly: LULL1 binders on small-molecule microarray, primary screen, cell lysate, human LULL1 lysate, 635/667 nm fluorescence (AID 1092).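 Also: probe is lysate of COS7 cells overexpressing human LULL1; score merges per-feature 667 nm fluorescence with signal-to-noise.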 The following applies: hLULL1 lysate binding, 635 nm fluorescence, higher = more signal.
Assay [6] can be described thus: E. coli growth modulation, two-sided OD650, primary screen, E. coli filamentation project, strain DRC41, 24 h (AID 1093).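 Also: MC1000 strain lacking acrAB efflux and sulA so SOS filamentation is blocked; test concentration not given here.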 The following applies: OD650, 24 h, higher = more signal, called active from +8 up or from −8 down.
The nature of assay [7]: small-molecule microarray binders of probe aLefty2, primary screen, biochemical, biotinylated probe, 635/667 nm fluorescence (AID 1094).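 Also: score merges spot fluorescence near 667 nm with spot signal-to-noise ratio.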 The following applies: higher = more signal.
For assay [8], the system named is Noggin (protein binding on small-molecule microarray). The assay is described as follows: Noggin binders on small-molecule microarray, primary screen, biochemical, 635/667 nm fluorescence (AID 1095).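 Also: score merges 667 nm feature fluorescence with signal to noise over triplicate slides.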 The following applies: 635 nm fluorescence, higher = more signal.
The target of assay [9] is Neurogenic locus notch homolog protein 3 (Homo sapiens) (UniProt Q9UM47). The assay is described as follows: NOTCH3 binders on small-molecule microarray, primary screen, biochemical, 635/667 nm fluorescence (AID 1096). The following applies: NOTCH3 binding, 635 nm fluorescence, higher = more signal.
A short description of assay [10]: small-molecule microarray binders of probe aEGFR, primary screen, biochemical, biotinylated probe, 635/667 nm fluorescence (AID 1097).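 Also: probe is a biotinylated anti-EGFR antibody binding compounds printed on slides; score combines fluorescence near 667 nm and signal to noise of each spot.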 The following applies: higher = more signal.
Assay [11] deals with Plasmodium falciparum Sir2 (PF13_0152, Sir2A). Briefly: pfSir2 binders on small-molecule microarrays, primary screen, biochemical, small-molecule microarray, 635 nm fluorescence (AID 1098).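 Also: score merges spot fluorescence intensity with its signal-to-noise ratio.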 The following applies: small-molecule microarray binding, fluorescence 635 nm; higher = more signal.
A short description of assay [12]: small-molecule microarray binders of probe aDKK1, primary screen, biochemical, biotinylated probe, 635/667 nm fluorescence (AID 1099).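 Also: score merges 667nm spot fluorescence with signal to noise across triplicate slides; reference of the scale not given here.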 The following applies: higher = more signal.
Assay [13] can be described thus: small-molecule microarray binders of probe aCHRDL2, primary screen, biochemical, biotinylated probe, 635/667 nm fluorescence (AID 1100). The following applies: higher = more signal.
Assay [14] in a line: splicing luciferase reporter signal modulators, primary screen, spliceosome inhibition project, cell-based, HEK293, splice +/- reporter (AID 1101).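 Also: HEK293 cells carrying a splicing-competent luciferase reporter gene; test concentration not given here.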 The following applies: luminescence, 24 h, higher = more signal, called active from +8 up or from −8 down. For orientation: Reporter assays use an easily measured gene product as a stand-in for the process of interest.
For assay [15], the target named is Fibroblast growth factor 10 (Homo sapiens) (UniProt O15520). Briefly: FGF10 binders on small-molecule microarrays, primary screen, biochemical, small-molecule microarray, 635 nm fluorescence (AID 1102). The following applies: FGF10 binding, fluorescence 635 nm, higher = more signal.
Assay [16] concerns glycogen synthase kinase-3 (GSK3A per assay name; protocol says GSK3B). Briefly: GSK3 binders on small-molecule microarrays, primary screen, biochemical, small-molecule microarray, 635 nm fluorescence, GSK3A (AID 1103). Also: the record names both GSK3A and GSK3B. The following applies: small-molecule microarray binding, fluorescence 635 nm; higher = more signal.
Assay [17] has as its target Epidermal growth factor receptor (Homo sapiens) (UniProt P00533). Briefly: EGFR binders on small-molecule microarrays, primary screen, biochemical, small-molecule microarray, 635 nm fluorescence (AID 1104).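 Also: score merges 667 nm emission intensity with spot signal to noise over triplicate slides.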 The following applies: EGFR binding, higher = more signal.
The target in assay [18] is Follistatin-related protein 3 (Homo sapiens) (UniProt O95633). Briefly: FSTL3 binders on small-molecule microarrays, primary screen, biochemical, small-molecule microarray, 635 nm fluorescence (AID 1105).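 Also: score merges emission near 667 nm and signal to noise per printed spot across three slides.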 The following applies: FSTL3 binding, higher = more signal.
The target in assay [19] is Dickkopf-related protein 1 (Homo sapiens) (UniProt O94907). The assay is described as follows: DKK1 binders on small-molecule microarrays, primary screen, biochemical, small-molecule microarray, 635 nm fluorescence scan (AID 1106).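 Also: score merges emission near 667 nm with signal to noise over three replicate slides.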 The following applies: DKK1 binding, higher = more signal.
For assay [20], the system named is Inhibin beta A chain (activin A). Briefly: INHBA (activin A) binders on microarrays, primary screen, biochemical, small-molecule microarray, 635 nm fluorescence scan (AID 1107).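 Also: mouse activin A protein probed at 4.33 µg/mL on printed slides; score merges bound-protein fluorescence near 667 nm with spot signal-to-noise.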 The following applies: small-molecule microarray binding, higher = more signal.

Sequence of Follistatin-related protein 3 (Homo sapiens) (O95633 whole entry, looked up): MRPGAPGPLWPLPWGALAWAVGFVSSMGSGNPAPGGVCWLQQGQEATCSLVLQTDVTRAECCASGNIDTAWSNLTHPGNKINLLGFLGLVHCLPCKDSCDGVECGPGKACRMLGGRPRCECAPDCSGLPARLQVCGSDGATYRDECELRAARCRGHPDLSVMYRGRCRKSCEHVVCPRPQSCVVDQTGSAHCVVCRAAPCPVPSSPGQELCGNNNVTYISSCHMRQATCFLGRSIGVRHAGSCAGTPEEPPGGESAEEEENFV
Sequence of Fibroblast growth factor 10 (Homo sapiens) (O15520 whole entry, looked up): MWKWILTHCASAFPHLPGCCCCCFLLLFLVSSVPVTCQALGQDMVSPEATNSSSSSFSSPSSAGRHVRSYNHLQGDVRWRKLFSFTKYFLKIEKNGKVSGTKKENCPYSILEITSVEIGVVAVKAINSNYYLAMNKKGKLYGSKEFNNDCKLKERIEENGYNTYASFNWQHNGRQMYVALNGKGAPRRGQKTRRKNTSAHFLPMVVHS
Sequence of Neurogenic locus notch homolog protein 3 (Homo sapiens) (Q9UM47 whole entry, looked up): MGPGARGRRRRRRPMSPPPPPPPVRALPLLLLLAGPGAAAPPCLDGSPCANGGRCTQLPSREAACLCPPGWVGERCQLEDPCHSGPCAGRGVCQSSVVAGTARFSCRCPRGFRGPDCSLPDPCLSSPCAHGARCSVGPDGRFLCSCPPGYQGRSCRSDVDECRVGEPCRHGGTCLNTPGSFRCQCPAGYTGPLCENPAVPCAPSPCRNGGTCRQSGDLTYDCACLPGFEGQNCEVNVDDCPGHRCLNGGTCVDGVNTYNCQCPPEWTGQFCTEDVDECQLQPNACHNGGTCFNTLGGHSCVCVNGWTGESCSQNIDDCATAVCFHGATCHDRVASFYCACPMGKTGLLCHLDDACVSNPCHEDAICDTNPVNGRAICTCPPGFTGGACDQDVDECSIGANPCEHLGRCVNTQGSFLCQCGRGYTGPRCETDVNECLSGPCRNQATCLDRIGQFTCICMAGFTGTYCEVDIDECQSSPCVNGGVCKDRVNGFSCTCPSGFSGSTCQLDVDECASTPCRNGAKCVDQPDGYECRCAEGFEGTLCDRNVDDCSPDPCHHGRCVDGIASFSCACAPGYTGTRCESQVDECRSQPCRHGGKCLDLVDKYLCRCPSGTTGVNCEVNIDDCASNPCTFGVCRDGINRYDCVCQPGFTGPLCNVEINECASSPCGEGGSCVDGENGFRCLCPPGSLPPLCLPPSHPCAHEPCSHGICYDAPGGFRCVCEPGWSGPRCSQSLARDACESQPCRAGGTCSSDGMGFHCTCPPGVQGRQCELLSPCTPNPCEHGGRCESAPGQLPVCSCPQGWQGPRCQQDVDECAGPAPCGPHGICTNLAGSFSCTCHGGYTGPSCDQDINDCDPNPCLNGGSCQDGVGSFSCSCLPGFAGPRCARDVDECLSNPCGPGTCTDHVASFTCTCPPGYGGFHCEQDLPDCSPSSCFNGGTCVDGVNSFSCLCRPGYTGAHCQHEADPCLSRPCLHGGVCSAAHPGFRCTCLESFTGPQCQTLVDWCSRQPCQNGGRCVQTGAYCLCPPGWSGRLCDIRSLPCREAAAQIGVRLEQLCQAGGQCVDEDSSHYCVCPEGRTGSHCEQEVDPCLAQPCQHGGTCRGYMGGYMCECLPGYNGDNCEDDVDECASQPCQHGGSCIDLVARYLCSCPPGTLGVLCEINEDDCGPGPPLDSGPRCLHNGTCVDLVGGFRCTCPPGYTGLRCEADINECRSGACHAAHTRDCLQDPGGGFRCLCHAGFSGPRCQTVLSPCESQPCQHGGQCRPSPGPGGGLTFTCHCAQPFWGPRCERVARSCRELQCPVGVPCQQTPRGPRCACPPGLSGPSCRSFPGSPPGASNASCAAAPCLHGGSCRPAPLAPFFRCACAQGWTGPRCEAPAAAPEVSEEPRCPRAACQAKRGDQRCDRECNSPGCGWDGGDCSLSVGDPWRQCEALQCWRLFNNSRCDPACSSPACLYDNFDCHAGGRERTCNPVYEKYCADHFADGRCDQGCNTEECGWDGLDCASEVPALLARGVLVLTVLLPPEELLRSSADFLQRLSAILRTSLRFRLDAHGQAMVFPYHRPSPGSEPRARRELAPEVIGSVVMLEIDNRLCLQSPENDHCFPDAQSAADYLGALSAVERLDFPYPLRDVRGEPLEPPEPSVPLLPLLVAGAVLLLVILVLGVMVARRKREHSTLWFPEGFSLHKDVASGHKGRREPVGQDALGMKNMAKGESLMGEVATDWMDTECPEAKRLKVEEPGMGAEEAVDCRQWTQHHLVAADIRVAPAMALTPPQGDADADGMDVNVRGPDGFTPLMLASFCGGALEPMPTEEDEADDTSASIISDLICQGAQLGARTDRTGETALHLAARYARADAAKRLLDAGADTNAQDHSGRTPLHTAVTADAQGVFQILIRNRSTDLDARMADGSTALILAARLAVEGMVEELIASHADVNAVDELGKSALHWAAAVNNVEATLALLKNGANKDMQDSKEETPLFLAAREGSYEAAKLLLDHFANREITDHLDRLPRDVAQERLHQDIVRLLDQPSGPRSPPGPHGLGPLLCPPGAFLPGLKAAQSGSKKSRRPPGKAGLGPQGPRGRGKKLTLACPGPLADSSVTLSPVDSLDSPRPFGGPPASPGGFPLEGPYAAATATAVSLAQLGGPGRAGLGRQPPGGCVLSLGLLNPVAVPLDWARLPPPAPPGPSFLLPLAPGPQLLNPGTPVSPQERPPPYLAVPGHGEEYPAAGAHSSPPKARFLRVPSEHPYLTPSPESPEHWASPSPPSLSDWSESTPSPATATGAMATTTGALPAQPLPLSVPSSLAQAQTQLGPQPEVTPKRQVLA
Sequence of Epidermal growth factor receptor (Homo sapiens) (P00533 whole entry, looked up): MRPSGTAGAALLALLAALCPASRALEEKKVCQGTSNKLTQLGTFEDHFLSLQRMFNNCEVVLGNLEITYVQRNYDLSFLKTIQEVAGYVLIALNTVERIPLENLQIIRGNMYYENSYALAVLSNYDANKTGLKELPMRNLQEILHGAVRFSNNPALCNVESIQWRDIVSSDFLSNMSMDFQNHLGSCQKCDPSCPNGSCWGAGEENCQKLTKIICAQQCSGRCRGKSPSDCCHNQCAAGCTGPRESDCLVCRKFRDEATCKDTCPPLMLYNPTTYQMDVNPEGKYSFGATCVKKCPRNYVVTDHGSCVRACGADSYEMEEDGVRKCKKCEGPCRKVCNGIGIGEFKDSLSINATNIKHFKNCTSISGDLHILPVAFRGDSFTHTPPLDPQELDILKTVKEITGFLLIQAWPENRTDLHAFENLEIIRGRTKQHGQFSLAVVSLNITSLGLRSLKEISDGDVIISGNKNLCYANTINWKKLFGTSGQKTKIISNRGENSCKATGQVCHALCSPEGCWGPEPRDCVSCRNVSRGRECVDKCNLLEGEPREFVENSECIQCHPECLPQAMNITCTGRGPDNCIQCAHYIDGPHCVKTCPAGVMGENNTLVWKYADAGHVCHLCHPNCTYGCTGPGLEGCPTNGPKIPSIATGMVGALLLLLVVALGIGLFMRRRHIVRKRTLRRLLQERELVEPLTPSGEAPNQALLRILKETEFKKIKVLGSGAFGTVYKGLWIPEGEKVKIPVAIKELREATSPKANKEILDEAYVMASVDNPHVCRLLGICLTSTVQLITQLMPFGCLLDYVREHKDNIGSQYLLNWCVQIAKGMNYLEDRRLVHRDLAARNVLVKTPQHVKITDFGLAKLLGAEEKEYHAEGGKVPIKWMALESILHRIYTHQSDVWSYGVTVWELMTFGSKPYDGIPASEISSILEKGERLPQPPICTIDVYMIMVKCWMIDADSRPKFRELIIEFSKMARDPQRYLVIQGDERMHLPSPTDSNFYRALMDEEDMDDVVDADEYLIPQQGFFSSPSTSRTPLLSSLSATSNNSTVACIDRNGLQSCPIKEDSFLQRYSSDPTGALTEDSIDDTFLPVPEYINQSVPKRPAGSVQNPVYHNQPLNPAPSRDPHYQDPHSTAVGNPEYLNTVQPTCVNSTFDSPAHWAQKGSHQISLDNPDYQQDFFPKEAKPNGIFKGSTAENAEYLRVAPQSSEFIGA
Sequence of Torsin-1A-interacting protein 2 (Homo sapiens) (Q8NFQ8 whole entry, looked up): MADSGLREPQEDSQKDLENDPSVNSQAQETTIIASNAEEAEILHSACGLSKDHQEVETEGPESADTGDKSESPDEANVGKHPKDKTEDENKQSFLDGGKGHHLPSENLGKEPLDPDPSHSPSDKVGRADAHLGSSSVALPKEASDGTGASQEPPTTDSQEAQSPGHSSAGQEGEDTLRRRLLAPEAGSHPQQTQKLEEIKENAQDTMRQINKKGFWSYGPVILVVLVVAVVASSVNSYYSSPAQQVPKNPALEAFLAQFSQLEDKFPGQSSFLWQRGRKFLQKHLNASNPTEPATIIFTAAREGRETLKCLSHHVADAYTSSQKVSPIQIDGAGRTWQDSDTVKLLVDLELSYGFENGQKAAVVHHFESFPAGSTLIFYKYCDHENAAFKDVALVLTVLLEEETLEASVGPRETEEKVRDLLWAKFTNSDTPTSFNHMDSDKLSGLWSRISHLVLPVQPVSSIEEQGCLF
Sequence of Dickkopf-related protein 1 (Homo sapiens) (O94907 whole entry, looked up): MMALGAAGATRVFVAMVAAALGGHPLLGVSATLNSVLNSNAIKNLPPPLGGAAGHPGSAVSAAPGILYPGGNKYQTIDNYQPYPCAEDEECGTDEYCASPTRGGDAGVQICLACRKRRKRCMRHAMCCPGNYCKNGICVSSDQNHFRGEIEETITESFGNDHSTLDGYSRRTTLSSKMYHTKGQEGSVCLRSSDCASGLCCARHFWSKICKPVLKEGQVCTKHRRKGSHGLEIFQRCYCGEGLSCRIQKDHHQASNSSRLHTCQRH

As to `Cc1ccc(F)cc1S(=O)(=O)N[C@@H]1CCN(Cc2ccc3c(c2)OCO3)C1`, the composite z-score is -0.5 in assay [1]; -0.539 in assay [5]; -0.148 in [7]; 0.171 in assay [8]; -0.307 in assay [9]; -0.226 in [10]. Besides, the composite z-score is 0.0014 in assay [11]; -0.247 in assay [12]; -0.289 in [13]; -0.24 in [15]; -0.191 in assay [16]; 0.0122 in assay [17]. Moreover, the results for the composite z-score in [18], in assay [19] and in assay [20] were -0.272, 0.537 and 0.528, respectively. In addition, the z-score in [2] was 0.158 (inactive); in [3], -2.41 (inactive); in assay [4], 1.23 (inactive); in assay [6] it was -1.4 (inactive); in [14] it was -0.0924 (inactive).
Regarding `COCCOC(=O)N1C(=O)[C@@]2(c3ccccc31)[C@H](C(N)=O)[C@H]1C(=O)O[C@H](c3ccccc3)[C@H](c3ccccc3)N1[C@@H]2c1ccc(OCCO)cc1`, the composite z-score in assay [1] is 1.54; in assay [5], 2.58; in assay [7], -0.0862; in assay [8], 1.61; in assay [9], 1.14; in assay [10] it was -0.132. Besides, the composite z-score in [11] was 0.537; in [12] it was -0.122; in [13], 0.093; in assay [15] it was 1.08; in assay [16] it was 1.3; in assay [17], 0.0401. Also, the composite z-score in assay [18] amounted to 1.1; in assay [19] it was 0.253; in assay [20] it was 0.319. Also, the z-score in assay [2] is 2.25 (inactive); in [3], 0.601 (inactive); in assay [4], 4.25 (inactive); in [6], 0.935 (inactive); in [14], 0.172 (inactive).
For `C#CCN=C(N)N`, the composite z-score was 0.21 in assay [1]; 0.737 in [5]; -0.18 in [7]; 0.759 in [8]; 0.562 in [9]; 0.0768 in assay [10]. Also, the composite z-score in assay [11] was 0.271; in assay [12], 0.0623; in [13] it was -0.534; in [15], 0.528; in assay [16], 0.605; in [17], 0.527. In addition, the values for the composite z-score in assay [18], in [19] and in assay [20] were 0.918, 0.861 and 0.548, respectively. Also, the z-score in assay [2] was -0.303 (inactive); in [3], -0.349 (inactive); in assay [4] it was -0.247 (inactive); in assay [6] it was -0.291 (inactive); in assay [14], 0.422 (inactive).
Take `CC(C)(C)OC(=O)CC[C@]1(C(N)=O)N=C(c2ccc(OCCCO)cc2)O[C@H]1c1ccccc1CN=[N+]=[N-]`: the composite z-score in [1] is 1.15; in [5], 3.62; in assay [7] it was 0.314; in [8], 0.0447; in assay [9], 1.08; in [10], 0.306. For the same compound, the composite z-score is 1.62 in assay [11]; 1.11 in [12]; 1.2 in assay [13]; 1.44 in assay [15]; 1.28 in [16]; -0.643 in [17]. Also, the figures for the composite z-score in [18], in assay [19] and in [20] were 0.0115, -0.395 and 0.0976, respectively. Besides, the z-score in assay [2] was 1.33 (inactive); in assay [3] it was 0.835 (inactive); in [4], 0.56 (inactive); in assay [6], 0.528 (inactive); in [14] it was -0.26 (inactive).
`CCCC[C@H]1OB(O)C[C@H]2C1=C(C)C[C@H]1C(=O)C=CC(=O)[C@H]12`: the composite z-score in [1] was 1.24; in assay [5], 1.01; in [7] it was -0.0916; in assay [8], 0.782; in assay [9], 1.04; in assay [10] it was -0.071. Further, the composite z-score in assay [11] is 0.559; in assay [12], -0.257; in assay [13] it was -0.722; in assay [15], 0.845; in assay [16] it was 0.827; in [17], 0.475. The values for the composite z-score in assay [18], in [19] and in [20] were 0.799, 0.664 and 0.852, respectively. Moreover, the z-score in assay [2] is 0.111 (inactive); in assay [3], -15.4 (active); in assay [4] it was -0.0407 (inactive); in assay [6] it was -0.0396 (inactive); in assay [14] it was 1.04 (inactive).
